Screens (PubChem)
The list is not random: actives were taken first. Their share in the collection is about 1.8%.
GSTO1 counter – inhibitors of recombinant GSTO1, primary screen, counter-screen for RBBP9 inhibitor project, biochemical, fluorescence polarization; Glutathione S-transferase omega-1 (Homo sapiens), P78417; activity-based probe fluorescence polarization; inhibition, % at 5.96 µM; 300,000 compounds, 1.1% hits; AID 1974, 2009;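 active = inhibition above the campaign mean inhibition plus 3 SD, cut at about 35% in these data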
Fam108B inh – mouse Fam108B serine hydrolase inhibitors, primary screen, counter-screen for RBBP9 inhibitor project, biochemical, fluorescence polarization. recombinant Fam108B, FP-Rh probe fluorescence polarization. inhibition, % at 9.51 µM. 300,000 compounds, 0.33% hits. AID 1947, 2009;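 active = inhibition above the screen mean inhibition plus 3 SD, computed separately per campaign, cut at about 18% in these data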;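 also: inhibitors lower polarization as less probe binds the enzyme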
PAD4 inh – human PAD4 inhibitors, primary screen, biochemical, fluorescence polarization, 1536-well format | Protein-arginine deiminase type-4 (Homo sapiens), Q9UM07 | recombinant PAD4, RCA probe fluorescence polarization | inhibition, % at 6.36 µM | 330,000 compounds, 0.41% hits;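 active = percent inhibition above a cutoff equal to the mean of all tested compounds plus 3 SD, cut at about 15% in these data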
Target sequence (Q9UM07 whole entry, looked up): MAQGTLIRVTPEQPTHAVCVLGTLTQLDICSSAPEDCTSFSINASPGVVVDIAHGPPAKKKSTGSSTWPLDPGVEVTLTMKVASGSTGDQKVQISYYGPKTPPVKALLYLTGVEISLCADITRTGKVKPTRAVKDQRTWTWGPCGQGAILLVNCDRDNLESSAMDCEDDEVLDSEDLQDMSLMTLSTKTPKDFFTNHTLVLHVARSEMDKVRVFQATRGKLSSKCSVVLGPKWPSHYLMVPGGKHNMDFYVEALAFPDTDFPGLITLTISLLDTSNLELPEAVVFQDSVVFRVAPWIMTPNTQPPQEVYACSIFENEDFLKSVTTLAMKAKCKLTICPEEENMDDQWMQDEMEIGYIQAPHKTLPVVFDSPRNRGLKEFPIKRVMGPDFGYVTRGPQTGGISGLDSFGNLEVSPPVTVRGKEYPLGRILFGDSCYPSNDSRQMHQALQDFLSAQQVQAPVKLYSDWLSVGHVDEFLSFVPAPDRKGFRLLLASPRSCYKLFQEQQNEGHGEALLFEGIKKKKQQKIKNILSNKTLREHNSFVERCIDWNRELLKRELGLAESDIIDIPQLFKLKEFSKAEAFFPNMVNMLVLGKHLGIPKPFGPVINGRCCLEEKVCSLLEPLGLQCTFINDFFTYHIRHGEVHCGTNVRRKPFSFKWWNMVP
LYPLA1 inh – LYPLA1 inhibitors, primary screen, counter-screen for PME1 inhibitor project, biochemical, fluorescence polarization, FP-Rh probe ABPP. Acyl-protein thioesterase 1 (Homo sapiens), O75608. recombinant LYPLA1. inhibition, % at 5.9 µM. 320,000 compounds, 0.16% hits. AID 2174, 2009;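 active = inhibition above the mean of all tested compounds plus 3 SD, set per campaign, cut at about 14% in these data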;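 also: inhibitors block serine hydrolase probe labeling of LYPLA1 so polarization falls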
PME-1 inh – PME-1 inhibitors via competitive probe labeling, primary screen, biochemical, fluorescence polarization, FP-Rh probe, HTS. Protein phosphatase methylesterase 1 (Homo sapiens), Q9Y570. recombinant PME-1. inhibition, % at 5.9 µM. 320,000 compounds, 0.53% hits;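 active = inhibition above the campaign mean of all compounds plus 3 SD, cut at about 26% in these data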;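 also: competitive labeling of PME-1 active site by serine hydrolase directed probe; inhibitors block probe labeling so polarization falls and inhibition rises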
LYPLA2 counter – LYPLA2 inhibitors, primary screen, counter-screen for PME1 inhibitor project, biochemical, fluorescence polarization, FP-Rh probe ABPP | AID 2177, 2009 | inhibition, % at 5.9 µM | Acyl-protein thioesterase 2 (Homo sapiens), O95372 | recombinant LYPLA2 | 320,000 compounds, 0.38% hits;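 active = inhibition above the screen-wide mean plus 3 SD, limit set per campaign, cut at about 26% in these data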
LYPLA2 conf – LYPLA2 inhibitors, retest, confirmation, counter-screen for PME1 inhibitor project, biochemical, fluorescence polarization, FP-Rh probe ABPP | shares compounds with LYPLA2 counter | recombinant LYPLA2 | inhibition, % at 5.9 µM | 1,100 compounds, 72% hits | AID 2232, 2010;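 active = mean inhibition across replicates above the hit cutoff set in the primary screen, cut at about 26% in these data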;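 also: blocked labeling of the enzyme by serine hydrolase FP-Rh probe lowers polarization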
LYPLA2 gel ABPP – LYPLA2 inhibitors in proteome, late-stage follow-up, gel-based competitive ABPP, fluorescence, assay provider; rhLYPLA2 in mouse brain proteome, gel ABPP FP-Rh; inhibition, % at 20 µM; shares compounds with LYPLA2 counter; 150 compounds, 30% hits;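 active = inhibition of LYPLA2 enzyme probe labeling above about 50%, limit read from the data; inactive = inhibition below that limit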;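 also: loss of FP-Rh probe labeling of the LYPLA2 gel band measured as band density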
Hits are given with their value; . = inactive; / = not tested or not shown.

SMILES | GSTO1 counter | Fam108B inh | PAD4 inh | LYPLA1 inh | PME-1 inh | LYPLA2 counter | LYPLA2 conf | others
CS(=O)(=O)c1ccc(Cl)c(NC(=O)CSc2n[nH]c(-c3cccs3)n2)c1 | / | / | . | . | . | . | /
COc1ccc(N2CCN(CCC(=O)c3ccc4ccccc4c3)CC2)cc1 | . | . | . | . | . | 29 | 27
COc1ccc(N2CCN(C(=O)c3cc4c(s3)-c3ccccc3S(=O)(=O)C4)CC2)cc1 | . | . | . | . | . | 89 | 97 | LYPLA2 gel ABPP=100
O=C(CCCn1c(=O)[nH]c2ccsc2c1=O)N1CCCCC1 | . | . | . | . | . | . | /
CCC(=O)N1CCN(C(=O)CC)C1c1ccccc1 | . | . | . | . | . | . | /
COc1cc(/C=N/NC(=O)c2ccc3c(c2)OCCO3)cc(Br)c1O | . | . | . | . | . | . | /
CCOc1ccc(-n2c(=S)sc3c(=O)n(-c4ccccc4)c(SC)nc32)cc1 | . | . | . | . | . | 56 | .
COc1ccc(CNC(=O)c2ccc(N3CCC4(CC3)CC(c3ccc(Cl)cc3)=NO4)c(N)c2)cc1 | . | . | . | . | . | 40 | 41
N#C/C(=C\N1CCN(Cc2ccc3c(c2)OCO3)CC1)c1nc2ccccc2s1 | . | . | . | . | . | 49.7 | 52.5 | LYPLA2 gel ABPP=.
CC(=O)Nc1cccc(C(=O)OCC(=O)c2ccc(S(=O)(=O)N3CCCCC3)cc2)c1 | . | . | . | . | . | 65.8 | 61.9
Cc1ccc(C(=O)O)cc1-c1ccc(/C=C2\SC(=O)N(CC(=O)Nc3ccccc3)C2=O)o1 | . | . | . | . | . | 27 | 26
COC(=O)c1ccc(NC(=O)c2ccc3c(c2)C(=O)N(Cc2cccnc2)C3=O)cc1 | . | . | . | . | . | 49.5 | 51.0
CCCOC(=O)c1sc2nc3c(cc2c1N)C(=O)CCC3 | . | . | . | . | . | . | /
CCCCC1CCC(c2nc(-c3ccccn3)no2)CC1 (configuration not stated) | . | . | . | . | . | 29 | 38
O=C(Nc1ccnc(=O)[nH]1)c1sc2ccccc2c1Cl | . | . | . | . | . | . | /
Nc1c2c(nc3ccccc13)CCCC2 | . | . | . | . | . | . | /
CNC(=O)COC(=O)c1ccc(Cl)c(S(=O)(=O)N2CCCC2)c1 | . | . | . | . | . | 27.5 | .
Cc1c(C(=O)NNC(=S)Nc2ccc(S(N)(=O)=O)cc2)oc2ccccc12 | . | . | . | . | . | . | /
COCCNC(=O)c1sc2ncn(CC(=O)Nc3ccc(C)c(Cl)c3)c(=O)c2c1C | . | . | . | . | . | 50 | 47
O=C(CSc1nc(C2CC2)nc2ccccc12)N1CCCCC1 | . | . | . | . | . | . | /
CCCC(=O)N(Cc1cc(=O)[nH]c2ccccc12)c1ccccc1OC | . | . | . | . | . | . | /
Cc1cc(C)n2c(SCC(=O)Nc3ccccc3C#N)nnc2n1 | / | / | . | . | . | . | /
CCC1(O)CC(c2ccccc2)=NN1C(=O)c1ccccc1F (configuration not stated) | . | . | . | . | . | . | /
O=S(=O)(Nc1nc2ccccc2nc1NCc1ccco1)c1ccc(Cl)cc1 | . | . | . | . | . | . | /
O=C(C1CCN(S(=O)(=O)c2ccc(F)cc2)CC1)N1CCCC(C(F)(F)F)C1 (configuration not stated) | . | . | . | . | . | . | /
SMILES | GSTO1 counter | Fam108B inh | PAD4 inh | LYPLA1 inh | PME-1 inh | LYPLA2 counter | LYPLA2 conf | others
CC(=O)c1ccc(N2CCN(C(=O)C3CCN(S(=O)(=O)Cc4ccccc4)CC3)CC2)cc1 | . | . | . | . | . | 36 | 33
CC(=O)c1ccc(N2CCN(C(=O)c3cc4c(s3)CCCC4)CC2)cc1 | . | . | . | . | . | 44 | 54 | LYPLA2 gel ABPP=.
CO/N=C/c1ccc(N2CCN(C(=O)c3ccc(F)cc3)CC2)c([N+](=O)[O-])c1 | . | . | . | . | . | 48 | 50
Cc1noc(C)c1S(=O)(=O)Nc1ccc(C(=O)N2CCN(c3cccc(Cl)c3)CC2)cc1 | . | . | . | . | . | 30 | .
COc1ccc(CCNC(=O)[C@H](C)N2C(=O)N3CCc4c([nH]c5ccccc45)[C@@]3(C)C2=O)cc1 | . | . | . | . | . | . | /
Cc1ccccc1Sc1ccc([N+](=O)[O-])cn1 | . | . | . | . | . | 34 | 31
COc1cccc(CN2CC(C(=O)NCCc3ccccc3C(F)(F)F)CCC2=O)c1 (configuration not stated) | . | . | . | . | . | . | /
O=C1O/C(=C/c2ccccc2)c2ccccc21 | . | . | . | . | . | . | /
CC(NC(=O)c1ccccc1)C(=O)NNC(=O)c1ccccc1Cl (configuration not stated) | / | / | . | . | . | . | /
Cc1cc(C(=O)CSc2nnnn2C)c(C)n1Cc1ccco1 | . | . | . | . | . | . | /
O=C(OCC(=O)N1CCC(Cc2ccccc2)CC1)c1cccnc1Cl | / | / | . | / | / | / | /
COc1ccc(NC2CC(=O)N(c3ccccc3)C2=O)cc1 (configuration not stated) | . | . | . | . | . | . | /
COc1cccc(NC(=O)CN2C(=O)COc3ccc(Cl)cc32)c1 | . | . | . | . | . | 45 | 46
CCC(CO)Oc1cc(NC(=O)c2ccc(OC)cc2)c2ncn(C(C)C)c2c1 (configuration not stated) | / | / | . | / | / | / | /
N#CCC(=O)Nc1ccc(C(=O)OCc2ccccc2Oc2ccccc2)cc1 | . | . | . | . | 38 | 26 | .
COc1ccc2c(c1)CCc1cc(C(=O)N3CCN(c4ccc(N5CCOCC5)nn4)CC3)sc1-2 | . | . | . | . | . | 59 | 60 | LYPLA2 gel ABPP=.
